Screens as filed in PubChem.
This is a sample that favours compounds with a hit; in the whole collection about 3% have one here.
Tau FP inhib – qHTS for Inhibitors of Tau Fibril Formation, Fluorescence Polarization. AID 1468, 2008. Potency, µM (series often up to 57.7 µM), without a hit: at the highest dose activity, negative = inhibition, hits mostly inhibitors. Microtubule-associated protein tau (Homo sapiens), P10636. actives 0.39% (n = 280,000). K18 P301L tau heparin fibrillization, Alexa594 FP, 6 h; note: nearly all actives have a fitted effect of over 55% in size
Target sequence (P10636 561-689 P618L limits assumed): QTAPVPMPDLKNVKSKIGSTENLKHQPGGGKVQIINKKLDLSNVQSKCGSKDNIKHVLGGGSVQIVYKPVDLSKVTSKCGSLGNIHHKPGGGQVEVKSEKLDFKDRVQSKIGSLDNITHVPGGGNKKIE
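Recombinant K18 P301L […], labeled with Alexa 594 at 0.24 uM over 15 uM unlabeled; heparin inducer 20 uM final; 37 C, 6 hr; FP endpoint.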
Tau fibril ThT – qHTS for Inhibitors of Tau Fibril Formation, Thioflavin T Binding; actives 2.1% (n = 270,000); Microtubule-associated protein tau (Homo sapiens), P10636; Potency, µM (top dose mostly 57.4 µM), for the others: at the top dose activity, negative = inhibition, usual class: inhibitors; recombinant tau K18 P301L, heparin-induced fibrillization, ThT fluorescence; AID 1460, 2008; note: nearly all actives have a fitted effect of over 55% in size
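Using a mix of unlabeled (15 uM) and Alexa 594-labeled (0.24 uM) tau K18 P301L, heparin-triggered fibrillization over 6 hr at 37 C was scored by ThT fluorescence.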
TR SRC2 fluor cs – Total Fluorescence Counterscreen for Inhibitors of the Interaction of Thyroid Hormone Receptor and Steroid Receptor Coregulator 2. TRb/SRC2 Texas Red total fluorescence interference. Potency, µM (doses to about 106 µM), inactives show top-dose fluorescence change, negative = quenching. actives 0.29% (n = 280,000). AID 1479, 2009; active = well fitted curve in either direction with a large enough effect; inconclusive = small, poorly fitted or top-dose-only effect
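Flags fluorescent or light-absorbing compounds by total fluorescence, S + 2P, at 555 nm excitation and 632 nm emission. Mixture: 20 nM Texas Red SRC2 peptide, 0.6 uM human TRb LBD, 1 uM T3, 5% DMSO; compound exposure 5 h at ambient temperature.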
TRb-SRC2 inh – qHTS for Inhibitors of the Interaction of Thyroid Hormone Receptor and Steroid Receptor Coregulator 2. Potency, µM (doses to about 106 µM), without a hit: top-dose activity change, negative = inhibition, most hits filed as inhibitors. actives 0.065% (n = 280,000). TRbeta-SRC2 peptide binding, fluorescence polarization; receptor liganded with 1 µM T3;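 note: plate controls were bound peptide for no effect and peptide without receptor for full effect; nearly all actives have a fitted effect of over 50% in size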
Target sequence (P10828 whole entry, looked up): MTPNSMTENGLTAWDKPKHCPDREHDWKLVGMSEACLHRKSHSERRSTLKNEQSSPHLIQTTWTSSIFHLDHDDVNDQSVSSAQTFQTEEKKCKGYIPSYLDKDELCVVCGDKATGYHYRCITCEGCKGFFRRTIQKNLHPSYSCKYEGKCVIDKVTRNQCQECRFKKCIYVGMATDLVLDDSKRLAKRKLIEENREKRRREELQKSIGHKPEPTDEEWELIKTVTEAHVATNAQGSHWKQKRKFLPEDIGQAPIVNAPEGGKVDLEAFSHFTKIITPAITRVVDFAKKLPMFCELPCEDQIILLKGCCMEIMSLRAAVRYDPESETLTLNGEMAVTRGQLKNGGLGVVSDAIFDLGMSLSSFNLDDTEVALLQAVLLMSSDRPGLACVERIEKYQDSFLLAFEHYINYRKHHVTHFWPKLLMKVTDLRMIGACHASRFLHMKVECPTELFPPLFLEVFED
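Read-out is fluorescence polarization (555 nm excitation, 632 nm emission) of a Texas Red SRC2 coactivator peptide; loss of signal reflects blocked binding to human TRb ligand-binding domain in the presence of 1 uM T3.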
Tau fluor cs – Counterscreen qHTS for Inhibitors of Tau Fibril Formation, Fluorescence Polarization; tau K18 P301L (four-repeat tau fragment) Alexa594 fluorescence, heparin fibrillization; Potency, µM (top dose mostly 57.7 µM), for inactives: at the highest dose activity change, negative = decrease; actives 0.93% (n = 280,000); note: nearly all actives have a fitted effect of over 55% in size
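Human K18 P301L tau (15 uM unlabeled plus 0.24 uM Alexa 594-labeled, final) in 100 mM sodium acetate pH 7 was mixed with compound and 20 uM heparin and incubated 6 hr at 37 C.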
* = called active by the depositor; ? = inconclusive; . = no result given; [ ] = another dose, or the depositor's remark. Unless noted, calls come from the whole dose curve; as a rule, active = well fitted curve in the direction sought with a large enough effect; inconclusive = small, poorly fitted or top-dose-only effect, or another doubt; inactive = no such curve, though single readings can be large; an effect the other way counts as inactive or inconclusive. Unless noted, % is set by controls: 0 for no effect and ±100 for the full control effect; potency is the fitted concentration of half-maximal effect.

SMILES | Tau FP inhib | Tau fibril ThT | TR SRC2 fluor cs | TRb-SRC2 inh | Tau fluor cs
O=C1NC(=S)S/C1=C\c1ccc(SCc2ccccc2)o1 | -5.9% | 10µM* | -13.1% | 3.9% | ?
Cc1cc(C)c2c(=O)cc(C(=O)Nc3ccc(S(=O)(=O)Nc4onc(C)c4C)cc3)oc2c1 | 8.0% | ? | 126µM*[quencher] | 13.2% | ?
Cc1ccc(S(=O)(=O)N2CCCCC2)cc1NC(=O)Cc1c[nH]c2ccccc12 | 7.0% | -8.1% | 0.2% | 1.4% | ?
O=S(=O)(Nc1ccc(Cl)cc1)c1cccc(S(=O)(=O)c2ccc(Cl)c(Cl)c2)c1 | 11.2µM* | 9.9% | -0.8% | -1.2% | ?
COc1cc(-c2noc(-c3cccc(Cl)c3)n2)cc(OC)c1OC | 2.6% | 4.9% | -0.1% | -1.7% | 8.1%
COc1ccc2nc(Nc3nc4cc5c(cc4s3)OCO5)sc2c1 | 2.2% | 2.82µM* | -0.6% | 1.1% | 7.94µM*[quencher]
O=[N+]([O-])c1ccccc1-c1ccc(C(=S)N2CCN(c3ccccc3)CC2)o1 | -7.4% | 11.2µM* | 2.3% | 3.0% | ?
COc1ccc2nc(Nc3ccccc3)sc2c1 | 10.8% | 14.1µM* | -5.1% | -0.7% | 17.8µM*[quencher]
CC[C@@H](C)[C@@H](CO[C@@H](Cc1ccccc1)C(=O)N[C@@H](CCS(C)(=O)=O)C(=O)OC(C)C)NC[C@@H](N)CS | ? | 35.5µM* | -7.0% | -2.8% | -11.0%
CCN(CC)c1ccc(N=Cc2ccccc2[N+](=O)[O-])cc1 | ? | 14.1µM* | 30.0% | ? | ?
C/C(=C\C(=O)c1ccc(F)cc1)Nc1ccc(N2CCOCC2)cc1 | 9.8% | 3.55µM* | 7.7% | -26.6% | -20.1%
O=S(=O)(Nc1ccc(Cl)cc1)c1ccc(NS(=O)(=O)c2ccc3c(c2)OCCO3)cc1 | 14.1µM* | 13.9% | -2.8% | 9.0% | ?
CN(C)c1ccc(Nc2nc(N)c([N+](=O)[O-])c(N3CCOCC3)n2)cc1 | 6.6% | 15.8µM* | -8.0% | 3.0% | ?
N#C/C(=C\c1ccc(N2CCOCC2)o1)c1ccccc1 | ? | 14.1µM* | ? | -17.2% | ?
COc1ccc(CNC(=O)C(=O)NCC(c2cccs2)S(=O)(=O)c2cccs2)cc1 (stereo not given) | -5.6% | -4.5% | -0.3% | 1.0% | -8.2%
O=[N+]([O-])c1ccc(/C=N/Nc2nc(-c3ccccc3)c3cc(Br)ccc3n2)o1 | 2.4% | 2.82µM* | -3.7% | 3.4% | -25.4%
C#Cc1cccc(Nc2ncnc3cc(OC)c(OC)cc23)c1 | ? | ? | -1.8% | 4.0% | -21.0%
Cc1nn(-c2ccccc2)c(C)c1/C=N\N1CCN(c2ccc(Cl)cc2)CC1 | -7.6% | 8.91µM* | -4.7% | 6.1% | ?
Nc1ccc(N2CCOCC2)c2nonc12 | ? | 14.1µM* | -7.0% | ? | ?
CC(=O)[C@@H]1[C@@H](C(=O)c2ccc(C)cc2)[C@]2(C(=O)Nc3ccccc32)[C@H]2C=Cc3cc(F)ccc3N12 | ? | 14.1µM* | -0.1% | -1.1% | ?
COc1cccc(NC(=O)Cn2c(=O)n(-c3ccccc3)c(=O)c3ccc(C(=O)NCc4ccc5c(c4)OCO5)cc32)c1 | 31.6µM* | 15.4% | -0.3% | -2.2% | -28.8%
COC1=C(N)C(=O)c2nc(-c3nc(C(=O)O)c(C)c(-c4ccc(OC)c(OC)c4O)c3N)ccc2C1=O | ? | 15.8µM* | -5.5% | -13.0% | ?
COc1ccc(-n2c(=O)c3ccccc3n(Cc3ccccc3C)c2=O)c(OC)c1 | -5.3% | -11.5% | -1.6% | -2.3% | -14.7%
COc1ccc2c(c1)-c1nc(NC(=O)c3cc(OC)c(OC)c(OC)c3)sc1CC2 | 4.5% | -11.9% | 2.0% | 2.2% | ?
COC(=O)NC(c1cccc(F)c1)[C@@]1(C(=O)OC)CCCC1=O (stereo not given in full) | -0.9%[11.6 µM] | -6.8%[11.5 µM] | 1.2%[11.2 µM] | 2.7%[11.2 µM] | 3.6%[11.6 µM]
SMILES | Tau FP inhib | Tau fibril ThT | TR SRC2 fluor cs | TRb-SRC2 inh | Tau fluor cs
Cc1ccc2c(c1)-c1nc(-c3ccc4c(c3)NC(=O)CO4)cc(-c3ccc(F)cc3)c1CO2 | ? | 4.2% | -5.0% | 2.3% | -21.0%
COc1ccccc1N1CCN(C(=O)c2cnn(-c3ccc(C)c(C)c3)c2C2CCN(C(=O)OC(C)(C)C)CC2)CC1 | 8.2% | -14.3% | 0.9% | 0.0% | -4.5%
Oc1ccc(/C=N/N2CCOCC2)c(O)c1O | 10µM* | 8.91µM* | -7.5% | -14.4% | -27.2%
Cc1ccccc1CSc1cn(CCNC(=O)c2cccs2)c2ccccc12 | -16.7% | ? | ? | 5.3% | 7.94µM*[quencher]
C=CC(C1=CC(=O)C(OC)=CC1=O)c1ccc(OC)cc1 (stereo not given) | ? | 15.8µM* | 0.0% | 3.8% | ?
N#C/C(=C/c1ccc(N2CCOCC2)o1)c1nc2ccccc2[nH]1 | -5.4% | 7.94µM* | ? | -14.2% | ?
CC(C)Cc1c(C(=O)O)c(C(F)F)nc(C(F)(F)F)c1C1=NCCS1 | . | . | -1.9%[201 µM] | 0.5%[201 µM] | .
CCOC(=O)C1=C(C)N(c2ccccc2)C(=O)/C1=C\c1cccs1 | -11.0% | ? | 0.5% | -0.9% | -19.8%
CCC(=C(CC)c1ccc(O)cc1)c1ccc(O)cc1 | . | . | -8.3%[53 µM] | 1.7%[53 µM] | .
COc1cc(NC(=O)COC(=O)CNC(=O)c2ccc(C)cc2)c(C)cc1[N+](=O)[O-] | 5.9% | 3.5% | 10µM*[quencher] | -25.2%[53 µM] | -1.9%
Cc1cc2nc(-c3ccc(NC(=O)c4ccc(OCC(C)C)cc4)cc3)oc2cc1C | -3.4% | ? | -8.2% | -1.6% | -0.4%
C/C(CC(=O)Nc1cc(C)ccn1)=N\NC(=O)c1ccccc1C | ? | ? | -6.7% | -0.7% | ?
CCNC(=S)N/N=C1\C(=O)c2cccc3cccc1c23 | 8.2% | ? | -0.4% | -13.7% | -20.8%
COC(=O)c1ccc([C@H]2Nc3ccc(S(=O)(=O)Nc4ccc(F)cc4)cc3[C@H]3C=CC[C@H]32)cc1 | -4.7% | ? | -1.6% | 0.6% | ?
Cc1ccccc1C(=O)Nc1ccc2nc(Nc3cccc(C(F)(F)F)c3)cc(C)c2c1 | ? | -22.8% | ? | 3.7% | 5.62µM*[quencher]
COc1ccc2nc(/N=C/c3c(C)[nH]n(-c4ccc(C)cc4C)c3=O)sc2c1 | ? | ? | -9.7% | 1.3% | -18.0%
C/C(CC(=O)Nc1cccc(Cl)c1Cl)=N\NC(=O)c1ccccc1C | -44.2% | 5.62µM* | -8.6% | -6.6% | -35.4%
COc1cc2c(cc1NC(=S)NC(=O)c1c(OC)cccc1OC)oc1ccccc12 | 28.2µM* | -1.3% | 2.1% | -16.9% | -21.9%
COC(=O)CC1(c2cccc3ccccc23)C(=O)c2ccccc2C1=O | -5.5% | 15.8µM* | -5.4% | 8.2% | ?
COc1cc(OC)c(NC(=O)C(C)n2c(=O)cc(-c3ccccc3)c3c(C)nn(C)c32)cc1Cl (stereo not given) | 3.8% | ? | -19.9% | -4.1% | -18.9%
NC(C(=O)O)(c1ccc(P(=O)(O)O)cc1)C1CC1 (stereo not given) | 3.2% | -0.1% | -0.5% | -4.3% | -3.3%
